Laboratory results published in the supplement of paper PMC10849652.
Of roughly 8,800 targets only a part is listed; those with a hit were picked by preference. About 0.5% of all pairs of compound and target were hits.

Experiments:
Assay in all cases: log2 fold change, soluble protein after heating vs DMSO (PISA); higher = thermal stabilisation; K562 lysate, 10 uM; active = over 0.2 and 3.5 SD of the protein, either way, in both replicates (recomputed)
[1] = compound: CC1=C(C2=C(C=C1)C(=O)C3=CC=CC=C3N2CCCN)C
Procedure, shortened: (§1)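 Following dounce homogenisation of K562 pellets in PBS pH 7.4 with 1 mM MgCl2, crude extract at 1 mg/mL protein was incubated for 30 min with 10 μM compound. Aliquots were then heated for 3 min over 48°C-58°C and pooled, NP-40 was added to 0.5% at 4°C, and soluble protein was recovered as the supernatant at 21,000xg for 90 min. Channel-sum-equalised TMTpro 16plex LC-MS/MS quantified this protein. Each value, from duplicates, is a log-two fold change in thermal stability relative to solvent controls.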

erlotinib = compound: C#Cc1cccc(Nc2ncnc3cc(OCCOC)c(OCCOC)cc23)c1 [erlotinib]
Procedure, shortened: as §1

[2] = compound: C1=CC(=CC=C1C2=NC3=C(N2)C=C(C=C3)C(=O)N)OC4=CC=C(C=C4)Cl
Procedure, shortened: as §1

[3] = compound: C1=CC=C(C=C1)C2=NC(=C(N2)C3=CC=NC=C3)C4=CC(=C(C=C4)Cl)O
Procedure, shortened: as §1

IRAK-1-4 Inhibitor I = compound: C1COCCN1CCN2C3=CC=CC=C3N=C2NC(=O)C4=CC(=CC=C4)[N+](=O)[O-] [IRAK-1-4 Inhibitor I]
Procedure, shortened: as §1

ralimetinib = compound: CC(C)(C)Cn1c(N)nc2ccc(-c3[nH]c(C(C)(C)C)nc3-c3ccc(F)cc3)nc21 [ralimetinib]
Procedure, shortened: as §1

[4] = compound: CC(C)(O)CC(=O)NCCn1ccc2ncnc(Nc3ccc(Oc4cccc(C(F)(F)F)c4)c(Cl)c3)c21
Procedure, shortened: as §1

[5] = compound: CC(C)C1=C2N=C(C=C(N2N=C1)NCC3=CC=CC=C3)NCCCCCCN
Procedure, shortened: as §1

[6] = compound: CC1=C(C=C(C=C1)NC(=O)C2=CC(=CC=C2)C(C)(C)C#N)NC3=CC4=C(C=C3)N=CN(C4=O)C
Procedure, shortened: as §1

[7] = compound: CC1=C(C=C(C=C1)NC(=O)C2=CC(=CC=C2)N(C)C)NC(=O)C3=CC=C(C=C3)O
Procedure, shortened: as §1

[8] = compound: C1=CC2=NC=CN=C2C=C1/C=C/3\C(=O)NC(=O)S3
Procedure, shortened: as §1

ibrutinib = compound: C=CC(=O)N1CCC[C@@H](n2nc(-c3ccc(Oc4ccccc4)cc3)c3c(N)ncnc32)C1 [ibrutinib]
Procedure, shortened: as §1

[9] = compound: CC(=O)c1cnc2ccc(-c3cc(Cl)c(O)c(Cl)c3)nc2c1N[C@H]1CC[C@H](CN(C)C)CC1
Procedure, shortened: as §1

[10] = compound: CC1=CC=C(C=C1)SC2=C3C=C(SC3=CN=C2)C(=O)N
Procedure, shortened: as §1

[11] = compound: C/C(=N\NC(=O)C1=CC(=CC=C1)S(=O)(=O)N2CCOCC2)/C3=C(C=CC(=C3)Cl)O
Procedure, shortened: as §1

[12] = compound: C1=CC2=C(C=CC(=C2)/C=C\3/C(=O)NC(=NCC4=CC=CS4)S3)N=C1
Procedure, shortened: as §1

[13] = compound: C1=CC=C2C(=C1)C3=NNC4=CC=CC(=C43)C2=O
Procedure, shortened: as §1

[14] = compound: C1CCN(C1)C(=O)NC2=CC=CC(=C2)NC3=NC=C(C(=N3)NCCC4=CN=CN4)Br
Procedure, shortened: as §1

[15] = compound: C1CN(CCC1(CC2=CC=C(C=C2)Cl)N)C3=NC=NC4=C3C=CN4
Procedure, shortened: as §1

[16] = compound: CC1=C(C(CC(=O)N1)C2=CC=C(C=C2)C(F)(F)F)C(=O)NC3=C(C=C4C(=C3)C=NN4)F
Procedure, shortened: as §1

Measured: log2 fold change

ZNF146 (UniProt Q15072)
inactive: [1] -0.187

ZNF281 (UniProt Q9Y2X9)
Chain of UniProt Q9Y2X9 (Q9Y2X9 whole entry, looked up): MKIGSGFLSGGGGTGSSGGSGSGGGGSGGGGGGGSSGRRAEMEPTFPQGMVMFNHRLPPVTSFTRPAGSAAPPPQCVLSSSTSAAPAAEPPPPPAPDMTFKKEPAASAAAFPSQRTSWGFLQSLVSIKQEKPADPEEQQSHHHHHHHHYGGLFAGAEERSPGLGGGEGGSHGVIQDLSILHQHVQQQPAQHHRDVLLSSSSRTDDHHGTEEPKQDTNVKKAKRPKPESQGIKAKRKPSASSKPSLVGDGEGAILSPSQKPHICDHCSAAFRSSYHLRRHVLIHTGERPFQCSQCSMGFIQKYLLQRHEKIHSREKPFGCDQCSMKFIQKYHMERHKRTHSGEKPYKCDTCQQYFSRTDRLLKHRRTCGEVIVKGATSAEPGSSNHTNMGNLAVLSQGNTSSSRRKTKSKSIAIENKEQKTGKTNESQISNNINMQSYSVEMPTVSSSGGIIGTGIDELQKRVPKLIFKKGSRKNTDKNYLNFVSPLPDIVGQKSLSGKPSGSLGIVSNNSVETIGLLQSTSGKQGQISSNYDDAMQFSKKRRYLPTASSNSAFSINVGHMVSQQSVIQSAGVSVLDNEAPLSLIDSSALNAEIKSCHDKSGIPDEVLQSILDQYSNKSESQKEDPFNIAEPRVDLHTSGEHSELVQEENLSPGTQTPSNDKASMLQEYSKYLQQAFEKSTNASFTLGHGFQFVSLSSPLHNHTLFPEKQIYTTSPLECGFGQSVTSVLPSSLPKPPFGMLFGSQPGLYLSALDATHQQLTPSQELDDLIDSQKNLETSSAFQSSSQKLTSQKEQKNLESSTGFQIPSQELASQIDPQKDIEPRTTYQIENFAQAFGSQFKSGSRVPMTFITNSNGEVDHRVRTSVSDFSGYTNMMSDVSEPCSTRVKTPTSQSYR
inactive: erlotinib -0.191 | [2] -0.106 | [3] 0.006 | IRAK-1-4 Inhibitor I 0.069 | ralimetinib -0.055 | [4] 0.081 | [5] 0.039 | [1] -0.008 | [6] -0.081 | [7] -0.041

ZFYVE19 isoform 3 (UniProt Q96K21)
Chain of UniProt Q96K21 (Q96K21 whole entry, looked up): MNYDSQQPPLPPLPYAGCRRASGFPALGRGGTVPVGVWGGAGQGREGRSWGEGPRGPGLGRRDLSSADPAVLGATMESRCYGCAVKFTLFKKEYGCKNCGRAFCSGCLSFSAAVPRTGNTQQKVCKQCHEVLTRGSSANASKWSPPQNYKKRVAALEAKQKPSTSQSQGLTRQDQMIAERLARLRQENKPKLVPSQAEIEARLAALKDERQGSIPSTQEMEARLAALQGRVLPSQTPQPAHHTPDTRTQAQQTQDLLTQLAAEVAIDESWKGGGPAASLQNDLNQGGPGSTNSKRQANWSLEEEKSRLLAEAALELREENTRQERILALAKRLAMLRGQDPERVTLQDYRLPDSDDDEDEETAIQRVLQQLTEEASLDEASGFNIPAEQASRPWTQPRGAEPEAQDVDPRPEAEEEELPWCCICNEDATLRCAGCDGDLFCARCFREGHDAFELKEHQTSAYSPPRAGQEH
inactive: [8] 0.038 | ibrutinib 0.085 | [9] -0.084 | [10] 0.047

YBEY (UniProt P58557)
Chain of UniProt P58557 (P58557 whole entry, looked up): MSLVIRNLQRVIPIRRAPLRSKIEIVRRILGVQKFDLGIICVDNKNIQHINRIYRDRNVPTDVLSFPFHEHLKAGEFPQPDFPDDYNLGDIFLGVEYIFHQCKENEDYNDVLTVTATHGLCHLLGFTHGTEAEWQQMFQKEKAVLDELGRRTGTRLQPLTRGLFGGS
inactive: erlotinib 0.101 | [11] -0.164 | [2] 0.009 | [12] -0.039 | [13] -0.031 | [14] -0.011 | [15] 0.111 | [5] 0.016 | [1] -0.029

ZNF593 (UniProt O00488)
Chain of UniProt O00488 (O00488 whole entry, looked up): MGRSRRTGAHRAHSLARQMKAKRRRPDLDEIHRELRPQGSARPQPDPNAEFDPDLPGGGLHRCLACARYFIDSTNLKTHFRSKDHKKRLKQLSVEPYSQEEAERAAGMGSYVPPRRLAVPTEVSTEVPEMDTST
inactive: erlotinib -0.084 | [11] -0.149 | [2] 0.116 | [12] 0.003 | [8] 0.005 | [3] -0.098 | [13] 0.059 | [14] 0 | [15] 0.084 | IRAK-1-4 Inhibitor I 0.003 | ibrutinib 0.018 | [9] 0.17 | ralimetinib 0.096 | [4] 0.013 | [5] -0.081 | [1] -0.017 | [6] -0.028 | [7] -0.034 | [10] -0.051

ZDHHC17 (UniProt Q8IUH5)
Chain of UniProt Q8IUH5 (Q8IUH5 whole entry, looked up): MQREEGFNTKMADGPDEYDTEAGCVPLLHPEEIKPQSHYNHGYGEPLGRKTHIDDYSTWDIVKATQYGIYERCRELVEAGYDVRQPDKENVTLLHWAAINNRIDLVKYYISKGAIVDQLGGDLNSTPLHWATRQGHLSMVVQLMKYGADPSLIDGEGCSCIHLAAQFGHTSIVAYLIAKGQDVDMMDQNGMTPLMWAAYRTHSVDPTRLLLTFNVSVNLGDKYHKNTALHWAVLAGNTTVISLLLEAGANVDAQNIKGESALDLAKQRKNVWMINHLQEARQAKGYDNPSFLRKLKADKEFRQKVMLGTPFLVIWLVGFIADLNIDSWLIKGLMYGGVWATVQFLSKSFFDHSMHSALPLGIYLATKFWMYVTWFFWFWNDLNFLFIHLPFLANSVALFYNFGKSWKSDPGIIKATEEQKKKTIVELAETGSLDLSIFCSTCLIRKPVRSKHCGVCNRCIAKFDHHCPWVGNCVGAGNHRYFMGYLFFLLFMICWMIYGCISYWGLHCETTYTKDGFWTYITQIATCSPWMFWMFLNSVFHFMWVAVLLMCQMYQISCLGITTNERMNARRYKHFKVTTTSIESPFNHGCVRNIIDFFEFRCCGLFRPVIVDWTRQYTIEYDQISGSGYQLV
inactive: [11] 0.197 | [12] 0.011 | [3] -0.082 | [13] -0.247 | [14] -0.066 | [15] -0.027 | IRAK-1-4 Inhibitor I 0.205 | [9] -0.063 | ralimetinib 0.077 | [4] 0.047 | [16] -0.001 | [1] 0.161 | [6] -0.171 | [7] -0.067 | [10] -0.032

ZNF346 (UniProt Q9UL40)
inactive: erlotinib -0.057 | [2] -0.009 | [8] -0.035 | [3] -0.014 | [14] 0.016 | [15] -0.002 | IRAK-1-4 Inhibitor I 0.015 | ibrutinib -0.041 | [9] 0.008 | ralimetinib -0.019 | [4] -0.075 | [5] -0.012 | [16] -0.08 | [1] 0.111 | [6] -0.019 | [7] -0.004 | [10] 0.018

WAS (UniProt P42768)
inactive: erlotinib 0.023 | [2] 0.074 | [8] -0.149 | [14] 0.007 | [15] 0.026 | ibrutinib -0.06 | [5] -0.01 | [16] 0.071 | [1] 0.143

ZBTB40 (UniProt Q9NUA8)
Chain of UniProt Q9NUA8 (Q9NUA8 whole entry, looked up): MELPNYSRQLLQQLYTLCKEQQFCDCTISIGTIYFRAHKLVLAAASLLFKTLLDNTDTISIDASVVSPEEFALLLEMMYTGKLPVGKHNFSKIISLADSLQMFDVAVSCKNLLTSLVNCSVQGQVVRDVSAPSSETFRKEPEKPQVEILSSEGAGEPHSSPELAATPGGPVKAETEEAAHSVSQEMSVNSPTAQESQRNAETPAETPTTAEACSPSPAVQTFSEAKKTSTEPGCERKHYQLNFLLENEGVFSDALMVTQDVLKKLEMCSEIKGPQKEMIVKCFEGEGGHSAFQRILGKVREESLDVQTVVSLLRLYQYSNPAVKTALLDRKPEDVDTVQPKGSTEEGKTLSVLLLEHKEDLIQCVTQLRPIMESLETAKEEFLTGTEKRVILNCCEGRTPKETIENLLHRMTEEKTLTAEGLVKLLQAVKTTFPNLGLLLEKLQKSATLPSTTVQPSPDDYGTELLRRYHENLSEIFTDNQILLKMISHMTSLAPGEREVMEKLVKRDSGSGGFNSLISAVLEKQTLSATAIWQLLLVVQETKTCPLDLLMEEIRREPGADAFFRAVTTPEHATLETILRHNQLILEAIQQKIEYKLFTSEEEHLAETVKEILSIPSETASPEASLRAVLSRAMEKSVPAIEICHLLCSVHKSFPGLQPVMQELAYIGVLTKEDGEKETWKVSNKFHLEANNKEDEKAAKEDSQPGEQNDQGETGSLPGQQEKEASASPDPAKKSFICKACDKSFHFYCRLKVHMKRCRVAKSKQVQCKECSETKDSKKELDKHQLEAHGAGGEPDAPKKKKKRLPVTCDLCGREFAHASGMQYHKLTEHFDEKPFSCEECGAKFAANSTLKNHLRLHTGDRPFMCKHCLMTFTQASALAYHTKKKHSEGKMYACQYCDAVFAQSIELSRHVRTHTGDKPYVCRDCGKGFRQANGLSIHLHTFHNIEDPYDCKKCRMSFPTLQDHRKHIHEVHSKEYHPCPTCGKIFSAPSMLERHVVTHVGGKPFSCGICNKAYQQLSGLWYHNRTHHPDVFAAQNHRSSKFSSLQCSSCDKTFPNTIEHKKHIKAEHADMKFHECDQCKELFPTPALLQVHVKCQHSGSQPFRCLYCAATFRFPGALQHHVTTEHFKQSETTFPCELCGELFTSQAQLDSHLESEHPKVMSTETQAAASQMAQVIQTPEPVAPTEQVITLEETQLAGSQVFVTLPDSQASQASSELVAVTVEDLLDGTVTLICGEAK
inactive: erlotinib -0.044 | [11] -0.019 | [2] -0.014 | [12] -0.075 | [3] -0.045 | [13] -0.017 | IRAK-1-4 Inhibitor I -0.048 | [9] 0.035 | ralimetinib 0.096 | [4] -0.012 | [5] 0.057 | [16] 0.081 | [1] -0.042 | [6] 0.009 | [7] -0.007 | [10] -0.044

ZNF644 (UniProt Q9H582)
inactive: erlotinib 0.192 | [11] -0.085 | [2] 0.071 | [12] 0.075 | [8] 0.066 | [3] -0.115 | [13] -0.04 | [14] 0.036 | [15] -0.037 | IRAK-1-4 Inhibitor I 0.035 | ibrutinib 0.07 | ralimetinib -0.023 | [4] 0.052 | [5] 0.038 | [16] -0.061 | [1] 0.042 | [6] -0.005 | [7] -0.02

ZNF845 (UniProt Q96IR2)
inactive: erlotinib -0.033 | [11] -0.145 | [2] 0.102 | [12] 0.02 | [8] -0.09 | [3] 0.047 | [13] -0.123 | IRAK-1-4 Inhibitor I -0.044 | ibrutinib 0.087 | [9] -0.039 | ralimetinib 0.093 | [4] 0 | [5] -0.061 | [16] -0.047 | [1] 0.072 | [6] 0.005 | [7] -0.012 | [10] -0.109

VASN (UniProt Q6EMK4)
inactive: [2] 0.071 | [3] -0.191 | [14] -0.277 | [15] -0.01 | IRAK-1-4 Inhibitor I 0.222 | ralimetinib 0.332 | [4] 0.172 | [5] -0.004 | [1] -0.255 | [7] -0.295
active: erlotinib -0.644

VPS72 (UniProt Q15906)
Chain of UniProt Q15906 (Q15906 whole entry, looked up): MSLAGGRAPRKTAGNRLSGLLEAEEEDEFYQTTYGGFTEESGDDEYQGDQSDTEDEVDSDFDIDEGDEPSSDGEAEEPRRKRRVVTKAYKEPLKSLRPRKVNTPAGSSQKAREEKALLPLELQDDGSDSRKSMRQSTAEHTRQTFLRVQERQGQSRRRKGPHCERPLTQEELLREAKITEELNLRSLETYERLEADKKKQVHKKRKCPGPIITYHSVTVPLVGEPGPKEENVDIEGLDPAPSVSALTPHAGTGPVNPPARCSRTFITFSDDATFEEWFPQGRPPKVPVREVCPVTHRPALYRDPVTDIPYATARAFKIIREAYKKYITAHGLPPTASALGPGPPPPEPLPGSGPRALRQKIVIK
inactive: erlotinib 0.056 | [11] -0.036 | [2] 0.046 | [12] -0.057 | [3] -0.04 | [13] 0.052 | [14] 0.024 | [15] 0.059 | IRAK-1-4 Inhibitor I -0.008 | [9] 0.016 | ralimetinib 0.046 | [4] -0.06 | [5] -0.028 | [16] -0.098 | [1] 0.005 | [6] 0 | [7] -0.01 | [10] -0.038

URGCP (UniProt Q8TCY9)
Chain of UniProt Q8TCY9 (Q8TCY9 whole entry, looked up): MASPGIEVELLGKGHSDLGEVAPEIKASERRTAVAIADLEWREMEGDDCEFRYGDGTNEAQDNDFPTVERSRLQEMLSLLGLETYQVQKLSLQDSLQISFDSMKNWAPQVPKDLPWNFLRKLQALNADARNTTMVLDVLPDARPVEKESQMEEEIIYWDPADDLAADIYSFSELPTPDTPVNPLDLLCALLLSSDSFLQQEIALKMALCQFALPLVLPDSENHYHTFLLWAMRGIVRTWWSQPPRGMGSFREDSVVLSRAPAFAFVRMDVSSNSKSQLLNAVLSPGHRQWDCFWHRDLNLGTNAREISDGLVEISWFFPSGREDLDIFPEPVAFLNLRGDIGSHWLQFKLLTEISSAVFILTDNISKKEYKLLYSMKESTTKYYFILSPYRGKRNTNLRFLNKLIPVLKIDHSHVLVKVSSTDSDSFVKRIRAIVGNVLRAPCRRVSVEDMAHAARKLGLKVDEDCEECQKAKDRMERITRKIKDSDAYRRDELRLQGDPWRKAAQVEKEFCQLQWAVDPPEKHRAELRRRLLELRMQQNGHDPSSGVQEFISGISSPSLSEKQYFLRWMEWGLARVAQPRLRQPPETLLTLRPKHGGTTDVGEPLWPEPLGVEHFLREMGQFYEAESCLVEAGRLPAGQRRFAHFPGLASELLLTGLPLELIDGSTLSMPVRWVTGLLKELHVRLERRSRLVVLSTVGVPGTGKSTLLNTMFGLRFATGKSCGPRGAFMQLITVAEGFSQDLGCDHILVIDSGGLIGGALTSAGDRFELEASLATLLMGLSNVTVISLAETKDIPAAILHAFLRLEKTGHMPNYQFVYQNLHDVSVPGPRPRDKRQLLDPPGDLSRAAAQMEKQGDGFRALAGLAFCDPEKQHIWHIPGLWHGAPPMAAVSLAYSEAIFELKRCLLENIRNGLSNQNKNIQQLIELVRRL
active: [4] -0.515
inactive: [11] -0.024 | [12] -0.075 | [8] -0.01 | [3] -0.038 | [13] 0.051 | IRAK-1-4 Inhibitor I 0.022 | ibrutinib 0.081 | ralimetinib -0.07 | [16] -0.05 | [1] 0.008 | [7] -0.042
